Reference: PubChem BioAssay AID1159580 (chemical genetic matrix, 2015)
Among all 5,500 compounds or so, about 2,000 (36%) were called active. Another 18% or so got no clear call; they are omitted. Cut-off read from the data, not from the text of the source: active = normalized growth mostly below about 0.91 (no sharp cut-off); inconclusive = no clear call, values can overlap the other calls; inactive = mostly above about 0.92. The list shows a part of the results.

Test: chemical genetic growth profiling, strain panel (AID 1159580);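 note: tested at 20 µM; growth read once vehicle control cultures reached saturation at 30 °C; 1 = growth at the plate median or of vehicle wells; lower values mean less growth of the strain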
Conditions: growth OD
[1] = S. cerevisiae deletion strains, locus YAL013W, strain DEP1, hits give low values
[2] = S. cerevisiae deletion strains, locus YBR229C, strain ROT2, hits give low values
[3] = S. cerevisiae deletion strains, locus YCL061C, strain MRC1, hits give low values
[4] = S. cerevisiae deletion strains, locus YDL101C, strain DUN1, hits give low values
[5] = S. cerevisiae deletion strains, locus YDR150W, strain NUM1, hits give low values
[6] = S. cerevisiae deletion strains, locus YEL061C, strain CIN8, hits give low values
[7] = S. cerevisiae deletion strains, locus YGR078C, strain PAC10, hits give low values
[8] = S. cerevisiae deletion strains, locus YHR030C, strain SLT2, hits give low values
[9] = S. cerevisiae deletion strains, locus YHR087W, strain rtc3, hits give low values
[10] = S. cerevisiae deletion strains, locus YJL187C, strain SWE1, hits give low values
[11] = S. cerevisiae deletion strains, locus YJR043C, strain POL32, hits give low values
[12] = S. cerevisiae deletion strains, locus YJR075W, strain HOC1, hits give low values
[13] = S. cerevisiae deletion strains, locus YKL190W, strain CNB1, hits give low values
[14] = S. cerevisiae deletion strains, locus YLR039C, strain RIC1, hits give low values
[15] = S. cerevisiae deletion strains, locus YLR058C, strain SHM2 (second series), hits give low values
[16] = S. cerevisiae deletion strains, locus YLR085C, strain ARP6, hits give low values
[17] = S. cerevisiae deletion strains, locus YLR262C, strain YPT6, hits give low values
[18] = S. cerevisiae deletion strains, locus YML094W, strain GIM5, hits give low values
[19] = S. cerevisiae deletion strains, locus YMR219W, strain ESC1, hits give low values
[20] = S. cerevisiae deletion strains, locus YMR263W, strain SAP30, hits give low values
[21] = S. cerevisiae deletion strains, locus YNL128W, strain TEP1, hits give low values
[22] = S. cerevisiae deletion strains, locus YNL153C, strain GIM3, hits give low values
[23] = S. cerevisiae deletion strains, locus YNL298W, strain CLA4 (second series), hits give low values
[24] = S. cerevisiae deletion strains, locus YNL322C, strain KRE1, hits give low values
[25] = S. cerevisiae deletion strains, locus YNR030W, strain Alg12, hits give low values
[26] = S. cerevisiae deletion strains, locus YOL006C, strain TOP1, hits give low values
[27] = S. cerevisiae deletion strains, locus YPL055C, strain LGE1, hits give low values
[28] = S. cerevisiae deletion strains, locus YPL241C, strain CIN2, hits give low values
[29] = S. cerevisiae deletion strains, locus YPR135W, strain CTF4, hits give low values
[30] = S. cerevisiae deletion strains, locus YGR229C, strain SMI1, hits give low values
[31] = S. cerevisiae strains, strain wild type, hits give low values
[32] = S. cerevisiae deletion strains, locus YDL134C, strain PPH21, hits give low values

Measured: normalized growth

CC(=O)Nc1ccc(S(=O)(=O)NCCCN2CCN(Cc3ccccc3)CC2)cc1Cl
inactive: [1] 0.993 | [2] 1.01 | [3] 0.999 | [4] 0.952 | [5] 0.924 | [6] 1.04 | [7] 0.983 | [8] 1.03 | [9] 1.02 | [10] 1.01 | [11] 0.992 | [12] 1.01 | [13] 0.993 | [14] 0.992 | [15] 1.01 | [16] 1.02 | [17] 1 | [18] 1.01 | [19] 0.996 | [20] 0.944 | [21] 0.986 | [22] 0.994 | [23] 0.969 | [24] 0.999 | [25] 0.99 | [26] 1.02 | [27] 0.915 | [28] 1 | [29] 0.926

O=C(Cc1ccccc1)NC1CCN(S(=O)(=O)c2ccc(Cl)cc2)CC1
inactive: [1] 1.01 | [2] 1 | [3] 0.992 | [4] 1.01 | [5] 0.996 | [6] 1.01 | [7] 0.98 | [30] 0.992 | [8] 0.973 | [9] 1 | [11] 0.985 | [12] 0.962 | [13] 0.994 | [14] 1 | [15] 0.993 | [16] 1.01 | [17] 1.01 | [18] 1 | [19] 0.999 | [20] 0.992 | [22] 0.982 | [23] 1.03 | [24] 0.998 | [25] 1 | [26] 1.02 | [27] 0.986 | [28] 1.03 | [29] 0.971 | [31] 1.01

O=S(=O)(c1ccc(Cl)cc1)N1CCN(Cc2ccccc2)CC1
inactive: [1] 1.01 | [2] 0.99 | [3] 1.01 | [4] 0.985 | [5] 0.986 | [6] 0.958 | [7] 0.992 | [8] 0.856 | [9] 0.978 | [11] 1.01 | [12] 0.982 | [14] 0.846 | [15] 1 | [16] 0.985 | [18] 0.967 | [19] 0.994 | [20] 1.02 | [22] 1 | [23] 0.956 | [24] 0.998 | [25] 0.987 | [27] 0.972 | [28] 0.978 | [29] 0.923 | [31] 0.987
active: [17] 0.809

Cc1ccc(S(=O)(=O)N2CCCCCC2)cc1
inactive: [1] 0.98 | [2] 0.997 | [3] 0.997 | [4] 0.985 | [32] 0.999 | [5] 0.976 | [6] 1.01 | [7] 0.985 | [30] 0.988 | [8] 0.896 | [9] 1.03 | [11] 0.999 | [12] 0.998 | [14] 0.881 | [15] 0.998 | [16] 0.921 | [17] 0.928 | [18] 1.02 | [19] 0.983 | [20] 1 | [22] 0.987 | [23] 0.983 | [24] 0.972 | [25] 0.983 | [26] 0.961 | [27] 1.04 | [28] 0.984 | [29] 0.843 | [31] 1

Cc1ccc(S(=O)(=O)N2CCC(C(c3ccccc3)c3ccccc3)CC2)cc1
inactive: [1] 0.998 | [2] 0.989 | [3] 0.963 | [4] 0.975 | [5] 0.948 | [6] 0.994 | [7] 0.972 | [8] 0.971 | [9] 1.05 | [11] 1 | [12] 1 | [14] 0.97 | [15] 1.01 | [16] 0.989 | [17] 0.989 | [18] 1 | [19] 0.993 | [20] 0.994 | S. cerevisiae deletion strains, locus YMR307W, strain GAS1, hits give low values 1.24 | [21] 0.969 | [22] 0.988 | [23] 0.971 | [24] 0.999 | [25] 1.01 | [27] 1.06 | [28] 0.986 | [29] 0.986 | [31] 0.974

Cc1ccc(S(=O)(=O)N2CCN(CCOc3ccccc3)CC2)cc1
inactive: [1] 1 | [2] 0.994 | [3] 0.982 | [4] 0.992 | [32] 1 | [5] 0.961 | [6] 0.972 | [7] 0.993 | [30] 0.99 | [8] 0.896 | [9] 0.995 | [10] 0.995 | [11] 1 | [12] 0.984 | [14] 0.828 | [15] 0.987 | [16] 0.966 | [18] 0.944 | [19] 0.985 | [21] 0.997 | [22] 0.989 | [23] 0.96 | [24] 0.997 | [25] 0.967 | [27] 0.953 | [28] 0.982 | [29] 0.99
active: [17] 0.701
